Out of some 300,000 compounds screened, about 990 (0.33%) were called active. The full list was thinned out, with actives kept by preference. A number with no mark means an inactive call.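 The calls were made as follows: active = inhibition above the screen mean inhibition plus 3 SD, computed separately per campaign (cut at about 18% in these data); inactive = the rest.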
system: Fam108B (ABHD17B) serine hydrolase [Mus musculus]; experiment: inhibition of Fam108B (ABHD17B) hydrolase – biochemical, fluorescence polarization, counter-screen for RBBP9 inhibitor project, primary screen (AID 1947); details: recombinant Fam108B, FP-Rh probe fluorescence polarization; at 9.51 µM; active compounds read high;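 also: inhibitors lower polarization as less probe binds the enzyme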

SMILES | inhibition
COc1ccc(C(=O)Nc2c(N)nc(SCC(=O)Nc3ccc(C(C)=O)cc3)[nH]c2=O)cc1 | 2.83%
CCc1ccccc1N1CN(Cc2ccco2)CNC1=S | -2.75%
CCCn1c(=O)c2c(C(F)(F)F)cc(-c3cccs3)nc2n(CCC)c1=O | 7.34%
CN1/C(=C\C=C2\N=C(c3ccc(F)cc3)OC2=O)C(C)(C)c2ccccc21 | -7.15%
Cc1nc(NC(=O)c2cccc(Cl)c2)sc1-c1csc(Nc2cccc(Cl)c2)n1 | 61.2% (active)
COc1ccc(C2=Nc3cc(C)ccc3OC2)cc1 | -0.41%
O=C(CCNC(=O)C1CCN(S(=O)(=O)c2ccccc2)CC1)NC1CC1 | -1.2%
Cc1[nH]n(C(N)=S)c(=O)c1N=Nc1ccc(Cl)cc1Cl | 20.8% (active)
NS(=O)(=O)c1ccc(CCNC(=O)c2nc(CS(=O)(=O)c3ccc(Cl)cc3)no2)cc1 | 1.62%
CC(=O)Nc1nc(C)c(-c2csc(Nc3ccc(S(N)(=O)=O)cc3)n2)s1 | -0.24%
CS(=O)(=O)N1CCCC(C(=O)Nc2ccccc2C(F)(F)F)C1 (configuration not stated) | -3.11%
CC(=O)Cn1cnc2c(cnn2-c2ccccc2)c1=O | 4.35%
COc1ccc(OCc2nnc3n2N=C(c2ccccc2)C(CC(=O)O)S3)cc1 (configuration not stated) | -0.94%
O=C1NC(c2cccc(Cl)c2)Nc2ccccc21 (configuration not stated) | -1.96%
Cc1cccc2cc3c(N)c(C(=O)N4CCCc5ccccc54)sc3nc12 | 18.9% (active)
C=CCNC(=O)CSc1nc2scc(-c3ccco3)c2c(=O)n1CC=C | -0.48%
CC1=NN(C(N)=S)C(=O)C1N=Nc1cc(Cl)ccc1Cl (configuration not stated) | 1.09%
COc1ccccc1C1=Nc2cccc3cccc(c23)N1 | 6.45%
CC(CC(=O)N1CCN(c2ccccc2)CC1)S(=O)(=O)c1ccc2c(c1)NC(=O)CS2 (configuration not stated) | -0.25%

SMILES | inhibition
Cc1ccc(-c2ccnc3nc(Sc4ncc(C(F)(F)F)cc4Cl)nn23)cc1 | -3.23%
O=C(OCC1O[C@@H](OC(=O)c2cc(O)c(O)c(O)c2)[C@@H](OC(=O)c2cc(O)c(O)c(O)c2)[C@@H](OC(=O)c2cc(O)c(O)c(O)c2)[C@@H]1OC(=O)c1cc(O)c(O)c(O)c1)c1cc(O)c(O)c(O)c1 (some centres not stated) | 62.1% (active)
C/C(=N\Nc1cccc(C(=O)O)c1)c1ccc2c(c1)Nc1ccccc1S2 | 20% (active)
COc1ccc(CC(=O)Nc2nc(-c3ccc(F)c(F)c3)cs2)cc1OC | -7.43%
O=[N+]([O-])c1ccc(F)cc1Oc1nc(-c2cccnc2)nc2ccccc12 | -4.4%
COCCOC(=O)c1sc(=S)n(CCOC)c1N | 30.9% (active)
CC(=O)Nc1ccc(NC(=O)CSC2=NS(=O)(=O)c3ccccc3N2)cc1 | 0.2%
Cc1c(C(=O)N2CCCc3ccccc32)sc2nc(-c3ccccc3)cn12 | 2.92%
CC1=CC2=NC(=O)CC(C)(C(=O)N(CC(=O)NC(C)(C)C)Cc3ccccc3)N2C=C1 (configuration not stated) | 0.82%
CCOC(=O)c1c(N)sc(C(C)=O)c1C | 2.44%
CC1C(=O)C(C)C(c2ccc(O)cc2)NC1c1ccc(O)cc1 (configuration not stated) | -5.96%
COc1ccc(OCC(O)CN(C)C(=O)C(C)Oc2ccccc2)cc1 (configuration not stated) | 3.54%
Cc1ccc([C@@H]2CC=C(C(=O)O)[C@H](c3cccc(Cl)c3)N2S(=O)(=O)c2ccc(C)cc2)cc1 | -3.66%
O=C(NC1CC1)c1ccc(-c2ccccc2)cc1 | 34.3% (active)
CCCC(=O)Nc1ccc2c(c1)nc(CCNC(=O)c1ccco1)n2C | 3.43%
CCCCCCC(=O)Nc1nc(C)c(-c2csc(Nc3cc(Cl)ccc3OC)n2)s1 | 11.8%
CC(C)(C)C(=O)OCc1nc(-c2ccc(O)c(O)c2)cs1 | -1.7%
CN(C)C(=O)c1cccn(Cc2cccc(C(F)(F)F)c2)c1=O | 0.5%
